Hit rate of the full screen: of about 69,000 compounds, about 8,600 (12%) showed an effect of 50% or more. What follows is part of a selection rich in strong results, with near analogues and random picks from the rest.
system: Plasmodium berghei; assay: Screen against P. berghei liver stage (PbLuc), transformed with Luciferase, at 10uM; type: functional, HepG2; conditions: tested at 10 uM

SMILES | INHIBITION
Cc1cc(C)n(CC2CCCN2C(=O)c2ccc(NC3CC3)nc2)n1 (stereo not given) | -5.07%
CCN(CC)CCN1CCO[C@H]2[C@@H](OCc3ccncc3)CC[C@@H]21 | 29%
Cc1nc2sccn2c1CN(CCCN(C)C)Cc1ccccn1 | -12.5%
COCc1cnc2n1CCN(Cc1cccnc1)C2C (stereo not given) | -0.182%
Cc1[nH]ncc1C(C)NCc1cccnc1 (stereo not given) | 14.3%
O=C(NC1CCN(C2CC2)CC1)N1CCN(c2cnccn2)CC1 | 37.9%
CCN(CCO)C[C@@H]1CN(C(=O)c2ccc(C)s2)C[C@@H]1CO | 59.4%
Cc1cccc(N2CC3(CCN(S(=O)(=O)c4cccs4)C3)CC2=O)c1 (stereo not given) | -4.82%
COc1cccc2c1OCCCN(c1nc(N)nc3c1CCNC3)C2 | 27.6%
CCNC(=O)C(C)NC(=O)Nc1ccccc1SC(F)(F)F (stereo not given) | 65%
Cc1ccc(CN2CCN(Cc3nccn3C)[C@H]3CS(=O)(=O)C[C@H]32)o1 | 24.9%
CS(=O)(=O)c1ccc(NC(=O)CSc2ccc3c(c2)CCC3)cn1 | 53.4%
O=C(O)c1ccc(F)c(S(=O)(=O)N2CCOc3ccccc32)c1 | 32.44%
CCC(=O)NC1CCCN(Cc2ccc(NC(C)=O)cc2)C1 (stereo not given) | 27.6%
CC(C)NC(=O)CN1CCN(CC2CCOc3ccccc3C2)CC1 (stereo not given) | -19.8%
O=C(CC1CCCC1)NCCS(=O)(=O)N1CCN(c2ccccc2)CC1 | -16.4%
CCCSc1ncc(CN(C)CCN2CCCCC2)cn1 | 32.3%
Cn1ncc2c(NC3CCC3)nc(-c3ccncc3)nc21 | 33.7%
CCOC(=O)[C@H]1[C@@H](O)C(=O)N(C)C12CCN(C(=O)OC)CC2 | 29.8%
Cc1ccc2oc(C(=O)N3CCCC(n4cccn4)C3)cc2n1 (stereo not given) | -32.55%
Cn1c(Cn2ncc(N3CCCCC3)cc2=O)nc2ccccc21 | 40.3%
COc1ccc(-n2cccn2)c(CN2CCC3(CCCNC3)C2)c1 (stereo not given) | 13%
CSc1cccc(CN2CCn3nc(CNC(C)=O)cc3C2)c1 | 8.38%
Cc1noc2ncc(S(=O)(=O)N3CCCC(C)(C)CC3)cc12 | 36.1%
Cc1nsc(NC(=O)N2CCCCC2CCCO)n1 (stereo not given) | 48%
COCCN(Cc1ccc(F)cc1Cl)C(=O)c1cc(C)n[nH]1 | 32.5%
Cc1cc(COc2ccc(OC3CCCCNC3=O)cc2)on1 (stereo not given) | -26.1%
Cc1nn(C(C)C)c(C)c1NC(=O)c1ccncc1 | 26.8%

SMILES | INHIBITION
CCc1ccc(C2CC(=O)Nc3c2c(=O)[nH]n3C(C)C)cc1 (stereo not given) | 79.7%
CCN1CCC2(CN(C(=O)N(C)C)CC23CCNCC3)C1=O (stereo not given) | -3.58%
Cc1cc(C)c(CNC(=O)C(C)Oc2cccc(C#N)c2)c(=O)[nH]1 (stereo not given) | 36.4%
CCS(=O)(=O)N1CCCC2(CCCN2Cc2cccc(Cl)c2)C1 (stereo not given) | -14.3%
CC(C)Sc1ncccc1C(=O)NCc1ccoc1 | 42.9%
Cn1nc(COCC2CC2)c2c1CN(CC1CC1)CC2 | 21.6%
COCc1cc(CNc2cnn(CC(F)F)c2)ccc1OC | 38.2%
COCCn1c(=O)n(Cc2ccc(Cl)s2)c2cc(C(=O)O)ccc21 | 32.3%
CC(C)(C)NC(=O)CNc1ccc(Br)cn1 | 25.4%
CCCNC(=O)Nc1cccc2c1CCN(S(C)(=O)=O)C2 | -9.48%
CCN(CC)S(=O)(=O)c1ccc(C(=O)NC(C)(C#N)C2CC2)cc1 (stereo not given) | -5.1%
CCS(=O)(=O)N1CC[C@@H]2[C@H](CC1)N(Cc1cccc(C)n1)CCS2(=O)=O | 49.7%
COc1ccc(Nc2nc(N)c(C(C)=O)s2)cc1Cl | 17.6%
COCC(=O)Nc1nccn1Cc1ccc(Br)cc1 | 84.2%
COC(=O)N1CCC(Oc2ccc(C(=O)NCCN(C)C)cc2Cl)CC1 | -56.4%
Cc1ccnc(N2CCN(Cc3ccccc3)CC(O)C2)c1 (stereo not given) | 43.9%
CN(Cc1ccc(-n2cccn2)cc1)c1cc(N)nc(N)n1 | 82.2%
CN(C)Cc1ccccc1Cn1cncc1-c1cnn(C)c1 | 12.8%
COc1cc(N2C[C@H]3CCC[C@@H](CN4CCCC4)[C@H]3C2)ncn1 | 76.5%
Cc1nn2cc(CCNC(=O)c3cc(C(C)C)no3)nc2s1 | -97.2%
CNc1cccc(C2CCN(C(=O)c3cccnc3)CC2)n1 | -9.27%
Cn1cc(CN2CCCC3(CCCCN3S(C)(=O)=O)C2)cn1 (stereo not given) | 18.3%
Cc1ccc(C(=O)N2CCCCC2CNC(N)=O)cc1F (stereo not given) | 44.3%
CN1[C@H](Cn2cncn2)C[C@@H]2CN(C3CCOCC3)CC[C@@H]21 | 34.6%
CCOCC(=O)NCC1Cn2nnc(-c3cccc(F)c3)c2CO1 (stereo not given) | 38.5%
CCC(CO)N(Cc1cccs1)C(=O)Cc1ccc(O)cc1 (stereo not given) | 71.1%
CS(=O)(=O)N1C[C@H](C(=O)Nc2cnccn2)C[C@H]2OCC[C@H]21 | 61.5%

From ChEMBL document CHEMBL4513216, “Probing the Open Global Health Chemical Diversity Library for Multistage-Active Starting Points for Next-Generation Antimalarials” (ACS Infect Dis, 2020)
